DT40 TDP1 CPT: DT40-hTDP1 cell growth loss with CPT. Potency, µM (doses to about 46.2 µM), actives largely listed as inhibitors. 420,000 tested, 12% active. chicken DT40 Tdp1-/-;hTDP1 cells + 20 nM CPT, ATP luminescence, 48 h; also: nearly all actives have a fitted effect of over 55% in size
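Chicken DT40 Tdp1-/- cells stably complemented with human TDP1 were seeded at 400 cells/well in medium containing 20 nM camptothecin, exposed to pin-transferred compounds, and grown at 37 °C for at least 48 hr. Viability was read as ATP luminescence.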
VP16 counter: counter-screen for ROR gamma inhibitors: Gal4-VP16 reporter | Potency, µM (titrated, usually from 53.6 µM), most hits filed as inhibitors | 310,000 tested, 3.5% active | Drosophila S2 Gal4-VP16 UAS-luciferase, luminescence, 20 h;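 also: Gal4-VP16 expression switched on by copper sulfate through the metallothionein promoter; nearly all actives have a fitted effect of over 50% in size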
TDP1 inh: TDP1 (human) enzyme inhibition. 350,000 tested, 0.28% active. Q9NUW8. Potency, µM (doses to about 130 µM), usual class: inhibitors. recombinant TDP1, AlphaScreen DNA substrate cleavage. AID 485290; also: nearly all actives have a fitted effect of over 40% in size
Target sequence (Q9NUW8 whole entry, looked up): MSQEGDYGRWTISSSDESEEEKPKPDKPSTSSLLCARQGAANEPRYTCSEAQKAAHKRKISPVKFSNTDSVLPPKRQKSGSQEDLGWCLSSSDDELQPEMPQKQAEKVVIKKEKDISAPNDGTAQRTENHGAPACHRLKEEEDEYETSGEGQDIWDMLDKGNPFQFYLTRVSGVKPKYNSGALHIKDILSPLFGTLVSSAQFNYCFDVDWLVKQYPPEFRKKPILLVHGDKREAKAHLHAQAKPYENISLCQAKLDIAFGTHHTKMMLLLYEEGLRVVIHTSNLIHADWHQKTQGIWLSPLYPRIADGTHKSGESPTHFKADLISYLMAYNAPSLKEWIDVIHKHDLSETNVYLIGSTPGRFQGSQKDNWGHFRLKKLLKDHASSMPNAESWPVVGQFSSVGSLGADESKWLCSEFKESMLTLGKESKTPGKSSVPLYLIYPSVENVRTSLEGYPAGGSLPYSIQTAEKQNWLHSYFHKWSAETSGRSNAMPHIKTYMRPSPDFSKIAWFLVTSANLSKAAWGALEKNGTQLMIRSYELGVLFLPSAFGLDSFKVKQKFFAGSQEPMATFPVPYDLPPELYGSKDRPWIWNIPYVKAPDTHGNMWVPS
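Tdp1 1 nM final; 15 min RT w/ cpd; substrate 15 nM, 5 min; beads 10 ug/ml, 10 min; AlphaScreen read. Neg ctrl: no enzyme.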
TDP1 cell noCPT: qHTS for Inhibitors of human tyrosyl-DNA phosphodiesterase 1 (TDP1): qHTS in cells in absence of CPT. DT40 Tdp1-/- hTDP1 cells, no CPT, ATP luminescence, 48 h. AID 686978, 2013. 420,000 tested, 15% active. Potency, µM (titrated, usually from 46.2 µM), hits mostly inhibitors; also: nearly all actives have a fitted effect of over 55% in size
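Growth kinetics read by CellTiter-Glo luminescence after ≥48 hr at 37 °C. Cells: DT40 Tdp1-/- stably carrying human TDP1, 400 per well, compound exposure in the absence of CPT (DMSO vehicle).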
RORgamma inh: inhibitors of mouse ROR gamma transcriptional activity; 310,000 tested, 5.4% active; Drosophila S2 Gal4-RORgamma UAS-luciferase reporter, 20 h; Potency, µM (top dose mostly 53.6 µM), hits mostly inhibitors; P51450; also: nearly all actives have a fitted effect of over 60% in size
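Drosophila S2 cells stably expressing Gal4-DBD/mouse RORγ fusion under metallothionein promoter plus UAS-luciferase; compound 1 h, then 700 uM CuSO4 induction for 20 h at ambient temperature; inhibition read as reduced luminescence.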
A number is an active result; . = inactive; ? = inconclusive; / = not tested or not shown; [ ] = another dose, or the depositor's remark. Shown are actives, neighbours in structure and some others; about 19% of the full set was active somewhere. Calls follow the shape of the dose curve; as a rule, active = well fitted curve in the direction sought with a large enough effect; inconclusive = small, poorly fitted or top-dose-only effect, or another doubt; inactive = no such curve, though single readings can be large; an effect the other way counts as inactive or inconclusive.

SMILES	DT40 TDP1 CPT	VP16 counter	TDP1 inh	TDP1 cell noCPT	RORgamma inh
Cc1cc(NC(=O)C2CC2)ncc1NC(=O)c1ccccn1	?	.	.	.	.
O=C(O)[C@@H]1CCCN1S(=O)(=O)c1cccc(S(=O)(=O)N2CCC[C@H]2C(=O)O)c1	.	.	/	.	.
COc1cccc(CSc2nc3ccccc3cc2C=O)c1	1.2µM	?	.	1µM	?
O=C(N/N=C/c1sc(N2CCOCC2)nc1-c1ccccc1)c1cccc(S(=O)(=O)N2CCCC2)c1	2.6µM	.	.	4.6µM	?
Cc1cc(N(C)C)ccc1/C=C/c1ccnc2ccccc12	11µM	/	/	7.9µM	/
CCc1ccc(-c2cc(C)no2)cc1S(=O)(=O)NCCN1CCC(C)CC1	?	.	.	?	.
Cc1ccc(CN(C)C(=O)CN2C(=O)NC(c3ccccc3)(c3ccccc3)C2=O)c(C)c1	?	/	.	16µM	/
Cc1ccccc1C(=O)N1CCC(C(=O)Nc2ccc(C(C)C)cc2)CC1	7.3µM	.	.	5.2µM	.
O=C1C=CC(O)C2(CO)OC12 (configuration not stated)	16µM	/	/	5.8µM	/
Cc1ccc(-n2nnc3c(=O)n(CC(=O)NCc4ccco4)cnc32)cc1	?	.	.	?	.
O=C(CN(CC(=O)N1CCOCC1)S(=O)(=O)c1ccc(Br)s1)N1CCOCC1	.	/	/	.	/
COc1cccc(Cn2c(=O)cnc3cnc(N(C)C)nc32)c1	?	.	/	.	.
CCOC(=O)C1(CCOc2ccccc2)CCN(Cc2cccc(OCCO)c2)CC1	?	.	/	?	.
Cc1cc(S(=O)(=O)Nc2cc3c(cc2NCc2ccccc2)n(C)c(=O)n3C)ccc1F	7.31µM	/	.[12.3 µM]	11.6µM	/
Oc1ccc(/C=N/n2cc(-c3ccccc3)[nH]c2=S)cc1	?	.	.	?	7.94µM
Cc1ccc(-c2[nH]c(-c3ccc(Cl)cc3)nc2SCC(=O)NCC2CCCO2)cc1 (configuration not stated)	?	?	.	4.11µM	?
Cc1ccc(S(=O)(=O)N(C)c2ccc(OCC(=O)Nc3ccc(S(C)(=O)=O)cc3)cc2)cc1	18µM	/	/	16µM	/
S=C(NCc1ccccc1)Nc1ccc(Cl)cc1	.	?	.	?	4.5µM
CSc1cccc(CN(C)C(=O)C2CCC(=O)N(CCCN3CCCC3=O)C2)c1 (configuration not stated)	.	.	.	.	.
CN(C)CCN1C(=O)c2oc3ccccc3c(=O)c2C1c1cccc(Br)c1 (configuration not stated)	.	.	.	.	.
Nc1ccc2nc(-c3ccccc3)sc2c1	.	?	.	?	8.9µM
COc1ccc(NC(=O)Nc2cccs2)cn1	13µM	.	/	18µM	.
CCc1cc2c(NCCC(=O)O)nc(C)nc2s1	.	.	.	.	.
Cc1ccc(NC(=O)C2CCCN(C(=O)c3ccc(Cl)cc3)C2)cc1S(=O)(=O)N1CCOCC1 (configuration not stated)	21µM	.	.	16µM	.
Cc1c(C(=O)NCc2ccccc2)oc2ccc(S(=O)(=O)N3CCC(C)CC3)cc12	9.2µM	/	.	9.2µM	/
SMILES	DT40 TDP1 CPT	VP16 counter	TDP1 inh	TDP1 cell noCPT	RORgamma inh
COc1ccc(S(=O)(=O)Nc2cc3c(cc2NCc2ccccc2)n(C)c(=O)n3C)cc1OC	?	/	.	21µM	/
CCOC(=O)N1CCN(CCC(=O)Nc2ccc(Br)c(C)c2)CC1	?	.	.	?	.
O=C(C1CCCN(S(=O)(=O)c2ccc(Br)s2)C1)N1CCN(c2ccc(F)cc2)CC1 (configuration not stated)	18µM	/	.	12µM	/
CC(=O)c1cccc(Nc2nc(-c3ccccc3Cl)nc3ccccc23)c1	15µM	/	.[12.3 µM]	10µM	/
CN(C)CCCN(C(=O)c1ccc(S(=O)(=O)N(C)C2CCCCC2)cc1)c1nc2ccc(Br)cc2s1	?	?	.	?	?
COc1ccc(Cl)cc1NC(=O)CN(C)S(=O)(=O)c1ccc2c(c1)CCCN2C(C)=O	13µM	/	.	8.2µM	/
Cc1ccc(NC(=S)NCc2ccc(F)cc2)cc1	?	/	/	26µM	/
CC(=O)N(Cc1cccnc1)c1nc2c(F)cc(F)cc2s1	?	/	.	?	/
C=CC(COCc1ccccc1)N([C@@H](Cc1ccccc1)C(=O)OC)S(=O)(=O)c1ccccc1Br (some centres not stated)	?	/	.	23µM	/
O=C(NCc1ccco1)C1CCCN1C(=O)Nc1ccc(Cl)cc1 (configuration not stated)	?	.	.	16.4µM	.
C[C@@H](C(=O)NCC1CCCO1)N1C(=O)N2CCc3c([nH]c4ccccc34)[C@@]2(C)C1=O (some centres not stated)	.	.	/	?	.
Cc1cc([N+](=O)[O-])nn1CC(=O)Nc1ccc(F)cc1	.	.	.	.	.
Cc1ccc(-c2c(CN3CCN(c4cccc(C)c4)C(C)C3)csc2C)cc1 (configuration not stated)	?	/	.	16µM	/
CC(=O)Nc1cccc(NC(=S)Nc2ccc(F)c(Cl)c2)c1	16µM	.	/	?	.
C[C@H]1NC(=O)[C@]2(C)[C@@H](c3ccccc3)[C@H]3COc4ccccc4[C@@H]3N2C1=O	.	/	/	.	/
O=C(c1ccc(-c2cccc([N+](=O)[O-])c2)o1)N1CCN(c2ccc([N+](=O)[O-])cc2)CC1	6.51µM	/	.	4.11µM	/
CCc1ccc(C2=CC(c3c(F)cccc3Cl)n3c(nc4ccccc43)N2)cc1 (configuration not stated)	18µM	/	.	7.3µM	/
CCC(=O)Nc1ccc(C=C(C(C)=O)C(C)=O)cc1	?	.	/	?	.
COc1cc(CNC(=O)C2CCCCN2S(=O)(=O)c2ccc(F)cc2)cc(OC)c1OC (configuration not stated)	?	/	.	12µM	/
Cc1cccc(NS(=O)(=O)c2ccc3c(c2)oc(=O)n3C)c1C	.	.	/	?	?
COC(C(=O)Nc1ccc(C(N)=O)cc1)c1ccccc1 (configuration not stated)	.	.	.	.	.
COc1cccc(C2=Nn3c(nnc3-c3cccc(OC)c3)SC2)c1	/	.	.	/	.
Cc1ccc(C2c3[nH]c4ccccc4c3CCN2C(=O)CSc2ccccc2)cc1 (configuration not stated)	?	/	.	?	/
CN(C)/C=C(\C#N)S(=O)(=O)C(C)(C)C	.	.	.	.	.
Cc1ccc(Cl)cc1N1CCN(C(=O)c2cc3ccc4cccnc4c3[nH]2)CC1	?	/	.	?	/
Cc1c(NC(=O)c2ccc(S(=O)(=O)N3CC(C)OC(C)C3)cc2)c(=O)n(-c2ccccc2)n1C (configuration not stated)	.	.	.	.	.
CCOC1=C2CN(S(=O)(=O)c3ccc(C)cc3)C(c3ccc(C)cc3)CC2N(S(=O)(=O)c2ccc(C)cc2)C(c2ccccc2)C1 (configuration not stated)	?	/	/	.	/
CC(C(=O)NC1CCCC1)N1C(=O)c2cccc3cccc1c23 (configuration not stated)	?	.	.	.	.
O=S(=O)(O)c1cc2oc(-c3ccccc3)nc2c2ccccc12	.	/	/	.	/
CC(=O)NC(c1cccc(F)c1)c1nc(-c2cccc(C(=O)O)c2)cs1 (configuration not stated)	.	/	/	.	/
